The values that follow come from PubChem BioAssay.

Each structure is given as a SMILES string. Activity calls are given as the source filed them. Unless noted, the rule behind the calls is not given here.

Assay [1] is described as follows: resazurin metabolic signal in HepG2 cells – cell-based, resazurin fluorescence, 24 h, PK04 Diversity Set, profiling panel (AID 1172). Note: test concentration not given here. Particulars: HepG2 viability, higher = more signal.
The nature of assay [2]: budding yeast growth changes without added modifier – OD600, strain BY4716, 24 h, basal condition, primary screen (AID 1173). Particulars: S. cerevisiae BY4716 growth, OD600, 24 h; higher = more signal, called active from +8 up or from −8 down.
Assay [3] can be described thus: viability profiling in MM1S myeloma cells – cell-based, resazurin fluorescence, basal, 24 h, PK04 Diversity Set, profiling panel (AID 1174).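 Note: MM1S multiple myeloma cell line; test concentration not given here.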 Particulars: higher = more signal, called active from +8 up or from −8 down.
The target in assay [4] is Dihydroorotate dehydrogenase (quinone), mitochondrial (Plasmodium falciparum (isolate 3D7)) (UniProt Q08210). Description: inhibition of P. falciparum DHODH – biochemical, C-terminal His tag, absorbance 600 nm, primary screen (AID 1175).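 Note: recombinant parasite enzyme with a five histidine tag at its C terminus; test concentration not given here.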 Particulars: PfDHODH enzyme, DCIP absorbance 600 nm; higher = more signal, called active from +8 up or from −8 down.
Sequence of Dihydroorotate dehydrogenase (quinone), mitochondrial (Plasmodium falciparum (isolate 3D7)) (Q08210 whole entry, looked up): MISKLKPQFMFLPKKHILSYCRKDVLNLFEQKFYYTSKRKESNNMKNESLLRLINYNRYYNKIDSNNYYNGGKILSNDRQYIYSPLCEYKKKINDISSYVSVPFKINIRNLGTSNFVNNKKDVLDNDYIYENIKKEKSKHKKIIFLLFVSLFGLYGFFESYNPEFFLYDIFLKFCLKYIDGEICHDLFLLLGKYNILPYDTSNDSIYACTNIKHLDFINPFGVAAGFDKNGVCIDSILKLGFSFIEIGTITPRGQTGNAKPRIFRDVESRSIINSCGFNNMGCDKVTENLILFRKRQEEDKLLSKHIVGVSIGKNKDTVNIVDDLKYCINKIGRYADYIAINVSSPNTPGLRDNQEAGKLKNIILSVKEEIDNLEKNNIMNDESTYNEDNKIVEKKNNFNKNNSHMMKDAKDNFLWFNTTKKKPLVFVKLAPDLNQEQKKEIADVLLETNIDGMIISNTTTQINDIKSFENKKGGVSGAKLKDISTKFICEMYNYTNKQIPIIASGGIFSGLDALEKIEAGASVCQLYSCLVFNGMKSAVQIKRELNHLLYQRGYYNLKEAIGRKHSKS
The nature of assay [5]: inhibition of PAO1 biofilm formation – strain PAO1, LB-PBS medium, absorbance 600 nm, primary screen (AID 1176). Note: test concentration not given here. Particulars: P. aeruginosa PAO1 growth/biofilm, A600, 12 h; higher = more signal.
Assay [6] is described as follows: growth modulation of vineyard yeast isolate – strain RM11-1a, OD600, basal, 24 h, primary screen (AID 1177).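 Note: cultures grown under basal conditions with no added stressor; test concentration not given here.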 Particulars: S. cerevisiae RM11-1a growth, OD600, 24 h; higher = more signal, called active from +8 up or from −8 down.
A short description of assay [7]: growth of efflux-deficient E. coli DRC39 – strain DRC39, OD650, 24 h, E. coli filamentation inducers, primary screen (AID 1178).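 Note: growth measured as culture turbidity by optical density at 650 nm; test concentration not given here.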 Particulars: E. coli DRC39 acrAB, higher = more signal, called active from +8 up or from −8 down.
Assay [8] can be described thus: growth of efflux-deficient E. coli DRC39 – strain DRC39, OD650, 48 h, E. coli filamentation inducers, primary screen (AID 1179).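 Note: screen aims at cell division blockers that make cells filament.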 Particulars: E. coli DRC39 delta-acrAB growth, higher = more signal, called active from +8 up or from −8 down.
Assay [9] in a line: viability profiling in RPMI8226 myeloma cells – cell-based, resazurin fluorescence, basal, 24 h, PK04 Diversity Set, profiling panel (AID 1180).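 Note: RPMI8826 multiple myeloma cell line at 5000 cells per well; test concentration not given here.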 Particulars: higher = more signal.
For assay [10], the target named is E3 ubiquitin-protein ligase XIAP (Homo sapiens) (UniProt P98170). Description: small molecules binding XIAP protein – biophysical, small-molecule microarray, fluorescence 635 nm, primary screen (AID 1181).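 Note: score merges 667 nm emission and signal to noise over triplicate slides.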 Particulars: higher = more signal.
Sequence of E3 ubiquitin-protein ligase XIAP (Homo sapiens) (P98170 whole entry, looked up): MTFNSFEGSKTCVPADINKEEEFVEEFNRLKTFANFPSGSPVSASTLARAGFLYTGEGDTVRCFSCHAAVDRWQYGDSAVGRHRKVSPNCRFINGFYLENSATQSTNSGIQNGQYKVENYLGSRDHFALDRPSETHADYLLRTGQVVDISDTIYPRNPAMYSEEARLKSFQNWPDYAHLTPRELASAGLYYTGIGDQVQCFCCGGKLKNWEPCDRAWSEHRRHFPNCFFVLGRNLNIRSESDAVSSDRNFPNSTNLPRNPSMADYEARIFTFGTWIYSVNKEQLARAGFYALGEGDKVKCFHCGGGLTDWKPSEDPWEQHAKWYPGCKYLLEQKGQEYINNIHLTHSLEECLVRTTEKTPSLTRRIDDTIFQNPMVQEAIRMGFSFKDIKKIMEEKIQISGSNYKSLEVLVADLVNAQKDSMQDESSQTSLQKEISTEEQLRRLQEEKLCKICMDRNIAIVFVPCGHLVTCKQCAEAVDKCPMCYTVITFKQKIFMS

`COc1ccc([Si](C)(C)[C@H]2[C@H](CCO)O[C@@]3(C(=O)N(Cc4ccccc4)c4ccc(N5C(=O)COc6ccccc65)cc43)[C@@H]2C)cc1`: the z-score in [1] is -0.981; in assay [2] it was 0.0662 (inactive); in assay [3], -2.72 (inactive); in assay [5], 1.31 (inactive); in assay [6], 3.06 (inactive); in [7], 1.2 (inactive). Also, the z-score in assay [8] was 0.433 (inactive); in [9], -3.14. In addition, the figures for the composite z-score in [4] and in assay [10] were 0.0861 (inactive) and -0.0622, respectively.

`CS(=O)(=O)CCOC(=O)C1=CC(c2ccc(CO)cc2)=CC(c2cccs2)N(Cc2cccc(OC(F)(F)F)c2)C=C1C(=O)OCCS(C)(=O)=O` (stereo not given): the z-score was -0.534 in [1]; -4.14 (inactive) in assay [2]; -2.98 (inactive) in assay [3]; 0.907 (inactive) in assay [5]; 0.267 (inactive) in assay [6]; -2.93 (inactive) in assay [7]. Further, the z-score is -3.3 (inactive) in [8] and -1.32 in assay [9]. Besides, the results for the composite z-score in [4] and in [10] were -1.08 (inactive) and -0.22, respectively.

On to `C=CCN1Cc2ccccc2C[C@]2(N=C(c3ccc(OCCCO)cc3)O[C@@H]2c2ccccc2)C1=O`, for which the z-score is -0.677 in assay [1]; -1.35 (inactive) in [2]; -2.24 (inactive) in assay [3]; 1.32 (inactive) in assay [5]; -0.211 (inactive) in [6]; 1.13 (inactive) in assay [7]. In addition, the z-score was 1.09 (inactive) in [8] and -2.07 in [9]. Further, the values for the composite z-score in assay [4] and in [10] were -1.1 (inactive) and -0.186, respectively.

Consider `C=CC[C@]1(C(=O)O)N=C(c2ccc(OCCCO)cc2)O[C@H]1c1ccccc1CN=[N+]=[N-]`, for which the z-score was 0.13 in assay [1]; -0.518 (inactive) in [2]; -2.6 (inactive) in [3]; -0.555 (inactive) in assay [5]; 0.363 (inactive) in [6]; 0.104 (inactive) in [7]. Moreover, the z-score was 0.619 (inactive) in assay [8] and -0.728 in assay [9]. The composite z-score in assay [4] was 0.381 (inactive); in [10] it was 0.117.

With `CCN(CC)c1ccc(N2CC=CC34O[C@@H]5/C=C\CCC(C)OC(=O)C5[C@H]3C(=O)N(CCCCCCO)[C@@H]4C2=O)cc1` (stereo not given in full), the z-score in assay [1] is -0.105; in assay [2], -0.0746 (inactive); in assay [3], 0.384 (inactive); in [5] it was -0.497 (inactive); in assay [6], 0.251 (inactive); in [7], 1.37 (inactive). The z-score in assay [8] was 1.59 (inactive); in assay [9], 1.56. In addition, the figures for the composite z-score in assay [4] and in [10] were -0.788 (inactive) and -0.0545, respectively.

As to `Cc1ccc(S(=O)(=O)N2CC(C(=O)O)=CCC2c2ccccc2)cc1` (stereo not given), the z-score was -1.31 in assay [1]; 0.558 (inactive) in assay [2]; -2.27 (inactive) in assay [3]; 0.12 (inactive) in [5]; 0.437 (inactive) in [6]; -1.28 (inactive) in [7]. The z-score was -1.15 (inactive) in assay [8] and -0.931 in assay [9]. In addition, the composite z-score was 0.154 (inactive) in [4] and 0.155 in [10].

Take `CCCC[C@@H]1C[C@H]1[C@@H](NC(=O)c1ccccc1)c1ccccc1`: the z-score in assay [1] is 0.237; in assay [2], 1.21 (inactive); in assay [3], -0.694 (inactive); in assay [5] it was -0.471 (inactive); in assay [6], 0.601 (inactive); in [7] it was 0.104 (inactive). In addition, the z-score is 0.233 (inactive) in assay [8] and -1.07 in [9]. In addition, the composite z-score in assay [4] is -0.113 (inactive); in assay [10] it was -0.0289.

Regarding `C=CC[C@]1(C(=O)NCCN2CCOCC2)N=C(c2ccc(OCCCO)cc2)O[C@H]1c1ccccc1N=[N+]=[N-]`, the z-score in assay [1] was -0.153; in assay [2] it was -1.51 (inactive); in assay [3] it was 0.0032 (inactive); in [5], -0.251 (inactive); in assay [6], 0.393 (inactive); in assay [7] it was 2.29 (inactive). Also, the z-score is 0.746 (inactive) in assay [8] and -0.414 in assay [9]. Moreover, the composite z-score in assay [4] is 0.918 (inactive); in assay [10] it was 0.113.

Take `COC(=O)[C@@]1(Cc2ccccc2)[C@H]2c3cc(C(=O)N(C)C)n(Cc4ccccc4)c3C[C@H]2CN1C(=O)c1ccccc1`: the z-score was -0.853 in assay [1]; 2.1 (inactive) in assay [2]; -1.5 (inactive) in [3]; 0.246 (inactive) in assay [5]; 1.6 (inactive) in assay [6]; -0.656 (inactive) in [7]. Further, the z-score in [8] was -0.411 (inactive); in assay [9] it was -1.05. The composite z-score in [4] is -0.252 (inactive); in [10] it was 0.294.

For the compound `C[C@H]1C2[C@H](Cc3ccccc3)NC(=O)[C@]23C(=O)N[C@H](Cc2ccccc2)C(=O)N[C@H](Cc2ccccc2)C(=O)NC/C=C/CCC/C=C/C3[C@@H]2O[C@]12C` (stereo not given in full), the z-score in [1] was -1.6; in assay [2], -1.6 (inactive); in assay [3] it was -0.121 (inactive); in assay [5] it was -0.283 (inactive); in assay [6] it was 0.336 (inactive); in [7], 0.276 (inactive). The results for the z-score in assay [8] and in [9] were -0.934 (inactive) and -0.403, respectively. For the same compound, the composite z-score in assay [4] was 0.453 (inactive); in [10], -0.0807.

Take `O=C1c2ccccc2[C@](Cc2ccccc2I)(C(=O)O)[C@H](c2ccc(CO)cc2)N1Cc1ccccc1C(F)(F)F`: the z-score in [1] was 1.02; in assay [2] it was -0.874 (inactive); in assay [3] it was 0.283 (inactive); in assay [5], -0.0528 (inactive); in [6] it was 0.893 (inactive); in assay [7], -0.0217 (inactive). The figures for the z-score in assay [8] and in assay [9] were -0.0555 (inactive) and 0.0019, respectively. Moreover, the composite z-score in assay [4] is 0.833 (inactive); in assay [10] it was 0.12.

In the case of `O=C1O[C@H](c2ccccc2)[C@H](c2ccccc2)N2[C@H]1[C@@H](C(=O)NC[C@H](O)c1ccccc1)[C@]1(C(=O)Nc3ccc(C#CC4(O)CCCCCC4)cc31)[C@H]2c1ccccc1OCCO`, the z-score in assay [1] is -2.48; in assay [2], 1.6 (inactive); in [3], -7.19 (inactive); in [5], 2.83 (inactive); in [6], 3.43 (inactive); in [7], 0.408 (inactive). Besides, the z-score was 0.283 (inactive) in [8] and -6.96 in assay [9]. Moreover, the composite z-score is -0.147 (inactive) in [4] and 0.165 in assay [10].
